Screening results as filed in PubChem.
Most compounds without a hit are left out; they make up all but 2.4% or so of the library.
Pol kappa inh = inhibitors of human DNA polymerase kappa; Q9UBT6; purified Pol kappa, fluorescent DNA synthesis assay, 10 min; AID 588579; Potency, µM (highest dose often 107 µM), for the others: top-dose activity, negative = inhibition, hits mostly inhibitors; 0.53% of 400,000 active; note: % is set by controls: 0 for no effect and ±100 for the full control effect
Target sequence (Q9UBT6 whole entry, looked up): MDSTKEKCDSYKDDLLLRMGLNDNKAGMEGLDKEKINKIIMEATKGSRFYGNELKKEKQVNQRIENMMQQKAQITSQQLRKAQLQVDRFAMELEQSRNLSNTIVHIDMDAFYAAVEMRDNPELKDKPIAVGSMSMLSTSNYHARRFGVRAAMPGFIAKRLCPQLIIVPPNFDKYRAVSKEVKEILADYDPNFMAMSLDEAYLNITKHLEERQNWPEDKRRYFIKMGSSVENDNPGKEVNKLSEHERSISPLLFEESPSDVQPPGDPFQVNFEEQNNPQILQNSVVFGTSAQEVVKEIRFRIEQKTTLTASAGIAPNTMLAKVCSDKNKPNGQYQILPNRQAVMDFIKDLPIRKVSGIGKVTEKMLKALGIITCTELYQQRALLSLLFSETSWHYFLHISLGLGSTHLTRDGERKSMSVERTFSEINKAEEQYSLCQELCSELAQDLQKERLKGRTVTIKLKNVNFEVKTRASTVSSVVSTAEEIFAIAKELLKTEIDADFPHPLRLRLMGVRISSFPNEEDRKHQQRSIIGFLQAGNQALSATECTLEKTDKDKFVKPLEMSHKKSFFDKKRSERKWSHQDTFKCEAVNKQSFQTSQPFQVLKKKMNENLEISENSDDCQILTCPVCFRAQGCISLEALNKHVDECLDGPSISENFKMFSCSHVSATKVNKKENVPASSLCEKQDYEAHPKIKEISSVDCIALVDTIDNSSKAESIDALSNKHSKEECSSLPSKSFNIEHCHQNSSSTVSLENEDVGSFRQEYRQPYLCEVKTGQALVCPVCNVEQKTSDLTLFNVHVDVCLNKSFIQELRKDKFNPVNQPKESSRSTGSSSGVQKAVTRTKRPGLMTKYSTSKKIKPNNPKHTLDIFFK
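Here, compound and 10 nM enzyme are combined for 15 min at room temperature; adding 50 nM substrate (final) starts DNA synthesis, tracked by fluorescence at 0 and 10 min against buffer-only wells.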
POLB inh = DNA polymerase beta (human) inhibition; P06746; Pol beta primer extension/strand displacement, fluorescence kinetic; Potency, µM (titrated, usually from 114 µM), for inactives: top-dose activity change, negative = inhibition, usual class: inhibitors; 1.3% of 340,000 active; note: % is set by controls: 0 for no effect and ±100 for the full control effect
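Pol beta (10 nM) and compounds were preincubated 15 min at room temperature, then 50 nM substrate (final) started primer extension/strand displacement. Reads were taken at 0 and 10 min; concentration-response data were fitted to a four-parameter Hill equation.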
WRN inhibitor = blocks human WRN helicase; 0.46% of 360,000 active; Potency, µM (titrated, usually from 114 µM), for the others: at the highest dose activity change, negative = inhibition, most hits filed as inhibitors; WRN helicase unwinding, fluorescent forked duplex, kinetic; Q14191; note: % is set by controls: 0 for no effect and ±100 for the full control effect; nearly all actives have a fitted effect of over 55% in size
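Screening of the MLSMR collection measured strand separation of a quenched forked DNA duplex (100 nM) by 20 nM WRN with 2 mM ATP, all final. Compounds were preincubated with enzyme 15 min at room temperature.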
FEN1 inhibitor = blocks human flap endonuclease 1; Potency, µM (series often up to 114 µM), without a hit: top-dose activity change, negative = inhibition, usual class: inhibitors; Recombinant FEN1 flap cleavage, fluorescence, 15 min; P39748; 0.35% of 390,000 active; AID 588795; note: % is set by controls: 0 for no effect and ±100 for the full control effect; nearly all actives have a fitted effect of over 65% in size
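FEN1 at 10 nM, compound pretreatment for 15 min (room temperature), 50 nM final substrate to initiate; endpoint reads at 0 and 15 min; DMSO-only plates used as vehicle background.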
POLI inh = inhibitors of human DNA polymerase iota | Q9UNA4 | 1% of 390,000 active | Pol iota fluorescent replication assay, 10 min | Potency, µM (highest dose often 115 µM), without a hit: top-dose activity, negative = inhibition, actives largely listed as inhibitors
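Pol iota at 10 nM preincubated 15 min with compounds at room temperature; reaction started with fluorescent substrate, 50 nM final. Fluorescence read kinetically at 0 and 10 min; buffer-only wells as negative control.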
POLH inh = blocks human DNA polymerase eta activity | Q9Y253 | recombinant Pol eta, fluorescent DNA replication assay | Potency, µM (doses to about 114 µM), inactives show at the highest dose activity change, negative = inhibition, most hits filed as inhibitors | 1.2% of 390,000 active; note: % is set by controls: 0 for no effect and ±100 for the full control effect
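Fluorescent replication assay: 50 nM final substrate added after a 15 min room-temperature compound preincubation with 10 nM enzyme. Signal taken at 0 min and again at 10 min.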
* hit, by the source's call; ? = inconclusive; · = no result given; ! = a repeat was not active; [ ] = remark or other dose. Calls come from the whole dose curve; as a rule, active = well fitted curve in the direction sought with a large enough effect; inconclusive = small, poorly fitted or top-dose-only effect, or another doubt; inactive = no such curve, though single readings can be large; an effect the other way counts as inactive or inconclusive. Potency is the fitted concentration of half-maximal effect.

SMILES	Pol kappa inh	POLB inh	WRN inhibitor	FEN1 inhibitor	POLI inh	POLH inh
CC[C@H](C)[C@H](NC(=O)[C@H](CC(C)C)NC(=O)[C@@H](N)CO)C(=O)NCC(=O)N[C@@H](CCCCN)C(=O)N[C@H](C(=O)O)C(C)C	14%[60.1 µM]	·	·	·	·	·
COc1ccc(S(=O)(=O)Nc2ccc(O)c3ccccc23)cc1	-7%	8%	79µM*	?	20µM*	-17%
Cc1ccc2c(c1)C1C=CCC1C(C(=O)O)N2 (configuration not stated)	·	3.5µM*	·	·	·	·
COc1ccc2oc(=O)c(-c3nnc(NCc4ccco4)s3)cc2c1	?	25µM*	?	?	10µM*	?
CC1(C)Cc2c(c(-c3ccco3)[nH]c(=O)c2C#N)CS1	-32%	28µM*	-25%	1%	28µM*	?
Cn1c(=O)c2[nH]c(SCCN3CCCCC3)nc2n(C)c1=S	-19%	·	-2%	4%	?	2%
Cc1ccc(/C=C2/Sc3ccccc3N(CC(=O)NCC3CCCO3)C2=O)cc1 (configuration not stated)	-15%	-3%	-3%	-13%	-1%	-16%
Nc1c(-c2nc(-c3ccncc3)no2)nnn1CC(=O)Nc1ccccc1	-8%	?	·	10%	21%	·
Cc1cnccn1	1%	·	·	4%	83%	·
C/C=C(/C)C(=O)Nc1cccc(C2=NOC3(C2)C[C@@H](C(N)=O)N(C(=O)CC(c2ccccc2)c2ccccc2)C3)c1 (some centres not stated)	-7%	3%	-1%	2%	?	-30%
CCC1(O)CC2CN(CCc3c([nH]c4ccccc34)[C@@](C(=O)OC)(c3cc4c(cc3OC)N(C)C3[C@]45CCN4CC=C[C@@](CC)([C@@H](OC(C)=O)[C@]3(O)C(=O)OC)[C@H]45)C2)C1 (some centres not stated)	?	11%[57.1 µM]	·	·	-3%[58.9 µM]	-6%[57.1 µM]
O=c1c2c(nc3cc(-c4ccc(F)cc4)[nH]n13)CCCC2	-21%	18µM*	?	-11%	?	?
O=C(Nc1cccc([N+](=O)[O-])c1)c1cnccn1	?	40µM*	-31%[57.1 µM]	1%	-47%	11µM*
O=C(Nc1ccccc1)Nc1ncc([N+](=O)[O-])s1	-8%	-2%	-3%	9%	21%	-9%
COc1ccc(Cl)cc1C(=O)Nc1nc2ccccc2[nH]1	-30%	45µM*	-8%	11%	79µM*	-14%
COc1ccc(/C=C(/C(=O)N2CCCCC2C(=O)O)c2ccc(OC)c(OC)c2)cc1 (configuration not stated)	4%	·	-13%	0%	79µM*	-1%
CCCCCCCCCCCC	18%[60.1 µM]	·	·	·	·	·
COc1ccc(-c2nc3c(c(SCC(=O)Nc4cccc(O)c4)n2)Cc2c(CO)cnc(C)c2O3)cc1	79µM*!	1.6µM*!	-3%[11.6 µM]	?	6.3µM*	20µM*
O=C(N/N=C/C(Br)=C/c1ccccc1)c1n[nH]c2c1CCC2	?	3%	-21%	-10%	3.5µM*	?
O=S(=O)(c1ccc(F)cc1)N1CCC(n2c(C(F)(F)F)nc3cccnc32)CC1	-15%	-1%	·	-9%	13%	-12%
CCC(C=C[C@@H]1OC(=O)C=C[C@H]1C)=C[C@H](C)CC=CC(C)=C[C@@H](C)C(=O)[C@@H](C)[C@H](O)[C@@H](C)CC(C)=CC(=O)O	-7%[2.39 µM]	·	·	·	·	·
Nc1ccc(Oc2ncccn2)cc1	-8%	4%	-6%	5%	?	40µM*
COc1cc(OC)c2c(c1C(CCN1CCCC1)c1ccc(N(C)C)cc1)OC(=O)CC2c1ccc(N(C)C)cc1 (configuration not stated)	-10%	·	·	2%	?	·
COc1cc(NS(=O)(=O)c2cc(NC(C)=O)ccc2OC)c(OC)cc1NC(=O)c1ccccc1	-23%	·	-8%[11.6 µM]	11%	?	45µM*
O=C1c2ccccc2-c2cc([N+](=O)[O-])c([N+](=O)[O-])cc21	0%	·	·	?	2.2µM*	·
SMILES	Pol kappa inh	POLB inh	WRN inhibitor	FEN1 inhibitor	POLI inh	POLH inh
N=c1oc2cc(O)ccc2cc1C(=O)Nc1ccc(Cl)cc1	-9%	1%	-9%	-22%	9%	79µM*
NC(=O)C(=O)N/N=C/c1c2ccccc2cc2ccccc12	-11%	1%	-6%[11.6 µM]	25µM*	22%	9%
Cc1c(Cl)cccc1NC(=O)Cc1cccs1	-6%	19%	-1%	21%	21%	-7%
O=C(N/N=C/c1cccnc1)c1cc(-c2ccccc2OCc2ccccc2)n[nH]1	-31%	79µM*	-29%	-3%	51%	2%
O=S(=O)(Nc1ccccc1)c1cccc2nsnc12	?	5%	2%[11.6 µM]	10%	56µM*	?
O=C1N/C(=C\c2ccc(O)cc2)C(=O)c2ccccc21	-17%	2%	?	-15%	20µM*	25µM*
Cc1ccc(CNC(=O)COC(=O)c2ccccc2OCC(=O)Nc2ccc(Br)cc2)cc1	8%	·	·	2%	5%	·
CCOc1ccc(C(=O)Nc2ccc(N3CCN(C(=O)c4ccco4)CC3)cc2)cc1Br	-9%	·	?	-2%	25µM*	?
CN(C)c1ccc(C=O)c(F)c1	-6%	·	·	16%	34%	·
CC(=O)c1ccc(S(=O)(=O)Nc2ccc(-c3ccc(N4CCCCC4)nn3)cc2)cc1	-15%[60.1 µM]	?	·	-1%	?	79µM*
CCc1ccc(-n2nc(CO)c(C(=O)NCCc3ccccc3)n2)cc1	-1%	2%	·	18%	-8%	-9%
CCOc1ccc2nc3cc(N=Nc4ccc(N)nc4N)ccc3c(N)c2c1	?	·	?	7.1µM*	?	45µM*
Cc1ccc(-n2c(O)c(C=Nc3cc(C)on3)c3ccccc3c2=O)c(C)c1	-16%	?	50µM*	-18%	2%	-11%
CC(=O)OC1C=C[C@@H](OC(C)=O)C1 (some centres not stated)	13%[60.1 µM]	·	·	·	·	·
CCc1nnc(SC(CC)C(=O)Nc2ccc(OC)c(Cl)c2)c2cc3occc3n12 (configuration not stated)	-13%	?	·	-11%	4%	-19%
CCc1nnc(NC(=O)CSc2ccc(-c3nc4ccccc4[nH]3)cn2)s1	-32%	35µM*	-25%	-9%	?	?
Cc1nc(Nc2cnc(/C=C/c3cc(C(=O)Nc4cccc(C(F)(F)F)c4)ccc3C)cn2)cc(N2CCNCC2)n1	-5%	40µM*	?	79µM*	-6%	40µM*
O=C(c1ccc2c(c1)OCCO2)N1CCN(c2nc(-c3cccs3)nc3ccccc23)CC1	-9%	·	·	-1%	-11%	·
Cc1ccc(NS(=O)(=O)c2cnc(N)nc2)c(C)c1	-8%[60.1 µM]	3%	·	5%	4%	-10%
O=C(CSc1nc2ccccc2c(=O)n1Cc1ccc(C(=O)NC2CC2)cc1)NCc1ccco1	-34%	79µM*	-1%[11.6 µM]	4%	?	?
